# The entries come from a sample that favours the strongest signals as a whole.
# B1: GS13686A-pdi-553-26-553 (Parabacteroides distasonis) (protein)
# chain: NENPDKPTDDVNYNMNEPRLASTLRGGLIIEGNVEQRLKPLQIDFYSQMTVDGGGWGTKNYIQDDEWNNLVWEEYLKQIASINIVIRSLTEKDKDAYANTIAFARIWRVYVHTLAADKFGPMPFPAYEIVEANPPYKSLKDIYDEYFRELDAAINGFNDSAQPIFSDAGIDLIYKNDVSKWKRFANSLRLRLAVRLTEVDQEKCIAEANAAISSPAGLISDKADNAYMPPKADGSWGQDYNYTMFQITWSGPICMSKSVEKLVTNIGGVAWPQGVVNQTSGVAVSSVHPEKVDPRAPKIFQPGIENGDWKGLVYGPKAEEANTGIYQSKQCAELGFIIKDGYPYKSRPYDLFLSEEVHFLKAELYARGFIAGDAKSEYEAGVRASFATWGVTSEVDDYLTSTEKNEAGTSARYDDQQGAGNTALEKIITQKYIAGIPDLAQEGWNDKRRLNLPRLDVAVYRDQAVYNNNDKDILKSANFIKRMRYPTKESLINATEYEKGKSMLGGKGDIVSTPLWWDKNSNYCTSSK
# Assays:
# Assay in all cases: glycan array binding signal (z-score within array); higher = stronger binding
# Conditions in all cases: glycan notation: IUPAC condensed, linker removed
# [1] = target: Fuc(a1-2)Gal(b1-3)GlcNAc(b1-2)Man(a1-3)[Fuc(a1-2)Gal(b1-3)GlcNAc(b1-2)Man(a1-6)]Man(b1-4)GlcNAc(b1-4)GlcNAc
# Method in brief: (§1)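 The Consortium for Functional Glycomics database supplied 3228 glycan arrays, of which those lacking an available protein sequence were dropped. The binding signal, a within-array Z-score, was averaged across arrays of the same protein sequence and across linkers. Negative scores can be read as non-binding.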
# Fuc(a1-2)Gal(b1-4)Glc = target: Fuc(a1-2)Gal(b1-4)Glc
# Method in brief: as §1
# Fuc(a1-2)Gal(b1-4)Glc6S = target: Fuc(a1-2)Gal(b1-4)Glc6S
# Method in brief: as §1
# Fuc(a1-2)Gal6S(b1-4)Glc = target: Fuc(a1-2)Gal6S(b1-4)Glc
# Method in brief: as §1
# [2] = target: Fuc(a1-2)[Gal(a1-3)]Gal(b1-4)GlcNAc(b1-3)[Fuc(a1-2)[Gal(a1-3)]Gal(b1-4)GlcNAc(b1-6)]GalNAc
# Method in brief: as §1
# [3] = target: Fuc(a1-2)[Gal(a1-3)]Gal(b1-4)GlcNAc(b1-6)GalNAc
# Method in brief: as §1
# [4] = target: Fuc(a1-2)[GalNAc(a1-3)]Gal(b1-3)GalNAc(b1-3)Gal(a1-4)Gal(b1-4)Glc
# Method in brief: as §1
# [5] = target: Fuc(a1-2)[GalNAc(a1-3)]Gal(b1-4)GlcNAc(b1-2)Man(a1-3)[Fuc(a1-2)[GalNAc(a1-3)]Gal(b1-4)GlcNAc(b1-2)Man(a1-6)]Man(b1-4)GlcNAc(b1-4)[Fuc(a1-6)]GlcNAc
# Method in brief: as §1
# [6] = target: Fuc(a1-2)[GalNAc(a1-3)]Gal(b1-4)GlcNAc(b1-3)Gal(b1-4)GlcNAc
# Method in brief: as §1
# [7] = target: Fuc(a1-2)[GalNAc(a1-3)]Gal(b1-4)GlcNAc(b1-3)Gal(b1-4)GlcNAc(b1-3)Gal(b1-4)GlcNAc
# Method in brief: as §1
# [8] = target: Fuc(a1-2)[GalNAc(a1-3)]Gal(b1-4)GlcNAc(b1-6)GalNAc
# Method in brief: as §1
# [9] = target: Fuc(a1-2)[GalNAc(a1-4)]Gal(b1-4)GlcNAc
# Method in brief: as §1
# [10] = target: Fuc(a1-3)[Gal(b1-4)]GlcNAc(b1-2)Man
# Method in brief: as §1
# [11] = target: Fuc(a1-3)[Gal(b1-4)]GlcNAc(b1-3)Gal(b1-4)[Fuc(a1-3)]GlcNAc(b1-3)Gal(b1-4)[Fuc(a1-3)]GlcNAc
# Method in brief: as §1
# [12] = target: Fuc(a1-3)[Gal(b1-4)]GlcNAc6S
# Method in brief: as §1
# Gal(a1-6)Glc = target: Gal(a1-6)Glc
# Method in brief: as §1
# Gal(b1-3)GalNAc = target: Gal(b1-3)GalNAc
# Method in brief: as §1
# [13] = target: Gal(b1-3)GlcNAc(b1-2)[Gal(b1-3)GlcNAc(b1-6)]Man(a1-6)[Gal(b1-3)GlcNAc(b1-2)Man(a1-3)]Man(b1-4)GlcNAc(b1-4)GlcNAc
# Method in brief: as §1
# [14] = target: Gal(b1-3)GlcNAc(b1-3)Gal(b1-4)Glc
# Method in brief: as §1
# [15] = target: Gal(b1-3)GlcNAc(b1-3)Gal(b1-4)GlcNAc(b1-2)[Gal(b1-3)GlcNAc(b1-3)Gal(b1-4)GlcNAc(b1-6)]Man(a1-6)[Gal(b1-3)GlcNAc(b1-3)Gal(b1-4)GlcNAc(b1-2)Man(a1-3)]Man(b1-4)GlcNAc(b1-4)[Fuc(a1-6)]GlcNAc
# Method in brief: as §1
# [16] = target: Gal(b1-3)GlcNAc(b1-6)GalNAc
# Method in brief: as §1
# [17] = target: Gal(b1-3)[Neu5Ac(b2-6)]GalNAc
# Method in brief: as §1
# [18] = target: Gal(b1-4)GlcNAc(b1-2)Man(a1-3)[Gal(b1-4)GlcNAc(b1-2)Man(a1-6)][GlcNAc(b1-4)]Man(b1-4)GlcNAc(b1-4)[Fuc(a1-6)]GlcNAc
# Method in brief: as §1
# [19] = target: Gal(b1-4)GlcNAc(b1-2)Man(a1-6)[GlcNAc(b1-2)Man(a1-3)]Man(b1-4)GlcNAc(b1-4)GlcNAc
# Method in brief: as §1
# [20] = target: Gal(b1-4)GlcNAc(b1-2)Man(a1-6)[Man(a1-3)]Man(b1-4)GlcNAc(b1-4)GlcNAc
# Method in brief: as §1
# [21] = target: Gal(b1-4)GlcNAc(b1-2)[Gal(b1-4)GlcNAc(b1-4)]Man(a1-3)[Gal(b1-4)GlcNAc(b1-2)[Gal(b1-4)GlcNAc(b1-6)]Man(a1-6)]Man(b1-4)GlcNAc(b1-4)GlcNAc
# Method in brief: as §1
# [22] = target: Gal(b1-4)GlcNAc(b1-3)Gal(b1-3)GlcNAc
# Method in brief: as §1
# [23] = target: Gal(b1-4)GlcNAc(b1-3)Gal(b1-4)GlcNAc(b1-3)Gal(b1-4)GlcNAc(b1-2)Man(a1-3)[Gal(b1-4)GlcNAc(b1-3)Gal(b1-4)GlcNAc(b1-3)Gal(b1-4)GlcNAc(b1-2)Man(a1-6)]Man(b1-4)GlcNAc(b1-4)GlcNAc
# Method in brief: as §1
# [24] = target: Gal(b1-4)GlcNAc(b1-6)GalNAc
# Method in brief: as §1
# [25] = target: Gal(b1-4)GlcNAc(b1-6)[Gal(b1-4)GlcNAc(b1-3)]GalNAc
# Method in brief: as §1
binder,measurement,setting,value
B1,glycan array binding signal (z-score),[1],0.144
same,glycan array binding signal (z-score),Fuc(a1-2)Gal(b1-4)Glc,-0.076
same,glycan array binding signal (z-score),Fuc(a1-2)Gal(b1-4)Glc6S,0.03
same,glycan array binding signal (z-score),Fuc(a1-2)Gal6S(b1-4)Glc,-0.226
same,glycan array binding signal (z-score),[2],0.003
same,glycan array binding signal (z-score),[3],0.081
same,glycan array binding signal (z-score),[4],-0.124
same,glycan array binding signal (z-score),[5],0.023
same,glycan array binding signal (z-score),[6],0.224
same,glycan array binding signal (z-score),[7],0.041
same,glycan array binding signal (z-score),[8],-0.281
same,glycan array binding signal (z-score),[9],1.95
same,glycan array binding signal (z-score),[10],-0.253
same,glycan array binding signal (z-score),[11],-0.035
same,glycan array binding signal (z-score),[12],-0.276
same,glycan array binding signal (z-score),Gal(a1-6)Glc,0.108
same,glycan array binding signal (z-score),Gal(b1-3)GalNAc,0.011
same,glycan array binding signal (z-score),[13],0.046
same,glycan array binding signal (z-score),[14],-0.082
same,glycan array binding signal (z-score),[15],1.83
same,glycan array binding signal (z-score),[16],1.97
same,glycan array binding signal (z-score),[17],1.03
same,glycan array binding signal (z-score),[18],1.35
same,glycan array binding signal (z-score),[19],0.027
same,glycan array binding signal (z-score),[20],-0.04
same,glycan array binding signal (z-score),[21],2.01
same,glycan array binding signal (z-score),[22],-0.133
same,glycan array binding signal (z-score),[23],0.45
same,glycan array binding signal (z-score),[24],-0.056
same,glycan array binding signal (z-score),[25],-0.002
